Source: PubChem BioAssay AID1850 (Southern Research Specialized Biocontainment Screening …, 2009)
In all, about 310,000 compounds went through this assay and about 1,000 (0.32%) were called active. No rule for the calls is given here. Not all results are given here. Results with a measured potency or affinity are listed apart.

assay: PhoP regulon inhibitors, Salmonella typhi PhoP promoter GFP reporter, confirmatory (AID 1850); details: fluorescence, 4 h, at 50 µM, stronger effect = higher value;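 also: 0% = induced wells with vehicle and 100% = uninduced wells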

SMILES	inhibition
NC(=O)Cn1c(=O)n(CC(=O)N2CCCCC2)c(=O)c2sccc21	2.84% (inactive)
COc1ccc2[nH]c(C)c(CCNC(=S)Nc3ccccc3OC)c2c1	-5.5% (inactive)
COc1ccc(CNCCc2c(C)[nH]c3ccc(OC(F)(F)F)cc23)c(OC)c1	-3.23% (inactive)
Cc1[nH]c2ccc(OC(F)(F)F)cc2c1CCNCc1cccc([N+](=O)[O-])c1	6.4% (inactive)
COc1ccc2[nH]c(C)c(CCNCc3cc(OC)c(OC)c(OC)c3)c2c1	7.48% (inactive)
O=C(CN1CCC(C(O)(c2ccccc2)c2ccccc2)CC1)Nc1cc(Cl)ccc1Cl	-20% (inactive)
COc1ccccc1C(=O)NC(=O)Nc1nc(-c2ccccc2)cc(C(F)(F)F)n1	2.17% (inactive)
C/C=C/c1ccc(O)c(OC)c1	1.57% (inactive)
COc1cc(/C=C/C(=O)O)ccc1O	10.8% (inactive)
C/C(=N\Nc1nc(C)cc(-c2ccccc2)n1)c1ccc(O)cc1	-2.43% (inactive)
Cc1cccc(C)c1NC(=O)CN(C)C(=O)c1ccc2nc[nH]c2c1	1.29% (inactive)
Cc1ccc(C(=O)NCC(C)NC(=O)c2ccc(C)c([N+](=O)[O-])c2)cc1[N+](=O)[O-] (stereo not given)	-3.75% (inactive)
O=C1c2ccccc2NC(c2ccc(-c3cccc([N+](=O)[O-])c3)o2)N1O (stereo not given)	-4.04% (inactive)
CCOC(=O)c1ccc(-c2ccc(C3Nc4ccccc4C(=O)N3O)o2)cc1 (stereo not given)	-7.99% (inactive)
CCN1CCN(c2ccc(S(=O)(=O)N3CCCCC3)cc2NC(=O)c2ccccc2)CC1	-7.27% (inactive)
CSC(=NS(=O)(=O)c1ccc(C)cc1)SC	2.62% (inactive)
CCC(C)(C)NC(=O)CN(CC1CCCO1)C(=O)CCC(=O)Nc1nccs1 (stereo not given)	1.73% (inactive)
CCOC(=O)C1CCN(c2cc3c(cc2NC(=O)c2ccccc2F)n(C)c(=O)n3C)CC1	-6.44% (inactive)
CCN(CC)CCCNC(=O)c1c(O)c2cc(F)cc3c2n(c1=O)C(C)CC3 (stereo not given)	-12.5% (inactive)
CCOC(=O)c1cn(CC2CC2)c2cc(F)c(F)cc2c1=O	-1.36% (inactive)

SMILES	inhibition
CC1CCc2cc(F)cc3c(O)c(C(=O)NCCN(C)C)c(=O)n1c23 (stereo not given)	-11.2% (inactive)
O=C(O)c1cn(-c2ccc(F)c(F)c2)c2c(F)c(F)c(F)c(F)c2c1=O	-8.9% (inactive)
C[n+]1ccccc1/C=C/c1ccc(F)c(F)c1	-2.41% (inactive)
N#Cc1ccccc1OCC(O)CS(=O)(=O)c1ccccc1 (stereo not given)	8.05% (inactive)
Cc1ccc(NNC(=O)c2cc(C(C)(C)C)nn2Cc2ccccc2)cc1	1.12% (inactive)
Cc1cc(C)cc(NS(=O)(=O)c2csc(C(N)=O)c2)c1	-4.13% (inactive)
N#Cc1c(C(F)(F)F)cc(Cc2ccccc2)nc1SCC(=O)NCC(=O)O	-9.26% (inactive)
Cc1ccc2oc(=O)c3cc(C(=O)NCCCN4CCc5ccccc5C4)sc3c2c1	-1.04% (inactive)
Cc1c(OCC(=O)N[C@@H](Cc2c[nH]c3ccccc23)C(=O)O)ccc2c1oc(=O)c1ccccc12	4.69% (inactive)
CCOC(=O)C1CCCN(C(=O)c2ccc3nc(-c4ccccc4)c(-c4ccccc4)nc3c2)C1 (stereo not given)	5.36% (inactive)
CCCc1nc2sc(C(=O)OCC)c(N)c2c2c1COC(C)(C)C2	0.3% (inactive)
O=C(CSc1nccc(=O)[nH]1)Nc1ccc(Br)c(Cl)c1	4.82% (inactive)
CCN(CC)C(=O)CSc1nc(COc2ccccc2)nc2ccccc12	-0.33% (inactive)
CC[C@@H](C)[C@H](CN[C@H](CNC)[C@@H](C)O)NCCc1ccc(OC)cc1	4.36% (inactive)
CC[C@H](C)[C@@H](CNC)NC[C@@H](Cc1ccc(O)cc1)NCC(C)(C)C	4.52% (inactive)
O=C(O)CCCC(=O)NCCCCc1ccccc1	-10.7% (inactive)
COc1cc2ccc3c(CCN(C)C)cc(OC)c(OC)c3c2cc1OC	13.6% (inactive)
CCCCCSc1cc(OC)c(CCN)cc1OC	15.9% (inactive)
CCCCCCSc1cc(-c2nc3cc(C)ccn3c2NCCCC)ccc1OC	0.7% (inactive)
CCCCCSc1cc(O)c(C(CNC)C(C)C)cc1OC (stereo not given)	-3.45% (inactive)

SMILES	inhibition
CCCCCSc1cc(OC)c(CCN(C)C)cc1OC	11.2% (inactive)
CNCCc1ccc(OC)c(OC)c1	10.9% (inactive)
Cc1ccccc1S(=O)Cc1ccc(C(=O)NC2CCN(Cc3ccccc3)CC2)o1 (stereo not given)	-1.02% (inactive)
COCC1CCN(C(=O)C2CCC(=O)N(CCc3cccc(F)c3)C2)CC1 (stereo not given)	-0.82% (inactive)
COc1cc(/C=N/N2CCN(c3ccc(Cl)cc3)CC2)cc(OC)c1OC(C)=O	-1.44% (inactive)
CC(=O)N1CCN(c2ccc(NC(=O)c3cccc(Cl)c3)cc2)CC1	13.2% (inactive)
O=C(CCS(=O)(=O)c1ccc(Cl)cc1)Nc1nc(-c2ccncc2)cs1	-19.9% (inactive)
Cc1ccc(C(=O)Nc2ccccc2Sc2ccccc2)cc1	8.29% (inactive)
Cc1ccc(C(=O)CC(=O)c2ccccc2)cc1	2.22% (inactive)
Cc1cc(Nc2cccc(C(F)(F)F)c2)n2nc(C)nc2n1	2.14% (inactive)
Clc1ccc2c(c1)C(OC1CN3CCC1CC3)c1ccccc1CS2 (stereo not given)	-1.82% (inactive)
Brc1ccc2c(c1)C(C1=NCCN1)c1ccccc1CS2 (stereo not given)	-3.48% (inactive)
COc1ccc(C(=O)NCCCOC(=O)c2ccc(OC)cc2)cc1	-6.57% (inactive)
CCOC(=O)c1sc(=NC(=O)c2ccc(F)cc2)n(C)c1C	0.21% (inactive)
Cc1cc(N2CCN(C3CCCCC3)CC2)nc2cccc(O)c12	40.7% (inactive)
Cc1cc(N2CCC(C)CC2)nc(-c2ccccc2O)n1	-7.47% (inactive)
CN(C)c1ccc(/C=N/NC(=O)c2cccc(C(=O)N/N=C/c3ccc(N(C)C)cc3)n2)cc1	-1.09% (inactive)
COc1ccc(-c2ccc(=O)n(CC(=O)Nc3cccc(O)c3)n2)cc1OC	-4.09% (inactive)
O=c1cc(CN2CCN(C/C=C/c3ccccc3)CC2)c2cc(O)c(-c3ccccc3)cc2o1	1.7% (inactive)
O=c1cc(CN2CCN(C/C=C/c3ccccc3)CC2)c2cc(O)ccc2o1	0.2% (inactive)
